88 molecules from PubChem BioAssay AID1508602 (The Scripps Research Institute Molecular Screening Center, 2020) can be followed below.

Out of some 650,000 compounds screened, about 6,800 (1%) were called active. Rule as the data show it: active = activation above about 4.9%; inactive = the rest. The full list was thinned out, with actives kept by preference.

Sequence of G-protein coupled receptor 151 (Homo sapiens) (Q8TDV0 whole entry, looked up): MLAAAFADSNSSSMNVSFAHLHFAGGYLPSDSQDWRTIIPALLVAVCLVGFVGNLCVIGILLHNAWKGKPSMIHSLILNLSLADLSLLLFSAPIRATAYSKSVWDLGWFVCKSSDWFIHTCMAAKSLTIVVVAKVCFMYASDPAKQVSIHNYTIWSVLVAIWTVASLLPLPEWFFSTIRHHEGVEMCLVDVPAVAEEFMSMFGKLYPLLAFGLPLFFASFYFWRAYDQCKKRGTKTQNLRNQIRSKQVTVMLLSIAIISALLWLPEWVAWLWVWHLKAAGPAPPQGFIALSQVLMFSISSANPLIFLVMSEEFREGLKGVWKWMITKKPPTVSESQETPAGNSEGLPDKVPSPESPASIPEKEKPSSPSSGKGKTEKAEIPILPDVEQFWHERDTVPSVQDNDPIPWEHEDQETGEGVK

This experiment addresses G-protein coupled receptor 151 (Homo sapiens) (UniProt Q8TDV0). The experiment is described as follows: activators of human GPR151, primary screen, cell-based, PathHunter beta-arrestin, luminescence (AID 1508602).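 Also: 0% = median of compound wells and 100% = cells with positive control.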 The note with it: PathHunter beta-arrestin GPR151 cells, at 11.2 µM, active compounds read high.
Take `CC1=C(C(=O)OCCOc2ccccc2)C(c2ccccc2F)NC(=O)N1` (stereo not drawn): the activation is -1.1% (inactive). `CCCCC(CCCC)=N/N=C1\NC(=O)C(CC(=O)O)S1` (stereo not drawn): the activation is -1.58% (inactive). With `CC1=C(C(=O)OCC2CCCO2)C(c2ccccc2F)C2=C(CCCC2=O)N1` (stereo not drawn), the activation is 0.289% (inactive). As for `Cc1ccc(OCC(=O)Nc2nncs2)cc1`, the activation was 0.547% (inactive). Take `CC(C)C(=O)NC(C)c1nnc2n1CCN(Cc1cccc3ncccc13)CC2` (stereo not drawn): the activation is 0.68% (inactive). `Cc1ccc(NC(=O)CCn2c(=O)oc3ccccc32)cc1Cl`: the activation is 10.6% (active).

Consider `O=C(c1cc(COc2ccc3ncccc3c2)on1)N1C[C@@H]2CCC[C@H]1C2`, for which the activation is 0.767% (inactive). For `CC(C)CC(=O)N1CCc2ccccc2C1`, the activation is -1.1% (inactive). The value for `CC(=O)NS(=O)(=O)c1ccc(NC(=O)/C=C/c2ccccc2Cl)cc1` was 0.647% (inactive); that for `COc1ccc(CNC(=O)NCc2ccsc2)cc1` was -0.956% (inactive); that for `c1cncc(Nc2nc(NC3CC3)c3ncn(C4CCCCC4)c3n2)c1` was 11.5% (active). Take `Cc1ccc(Cl)cc1NC(=O)C1CC(=O)c2ccccc21` (stereo not drawn): the activation is 0.739% (inactive).

As for `CCCNc1nc(N2CCOCC2)nc2cc(OC)c(OC)cc12`, the activation is -0.145% (inactive). In the case of `COc1cc(C2C3=C(CCCC3=O)NC3=C2C(=O)CCC3)cc(Cl)c1O`, the activation was 1.16% (inactive). The value for `Cn1c(SCC(=O)NCc2cccs2)nnc1C1CC1` was 0.896% (inactive); that for `O=C(CC1=CCCCC1)NCC1Cc2cc(F)cc(-c3cncnc3)c2O1` (stereo not drawn) was -1.03% (inactive); that for `O=C(Nc1cc(Cl)cc(Cl)c1)c1ccc(F)c(S(=O)(=O)NCc2ccco2)c1` was 0.664% (inactive). The value for `CCCCc1ccc(N=Cc2nc(-c3cccc4ccccc34)oc2O)cc1` was 7.67% (active).

Take `CCCc1c(C)nc2c(C(=O)NC3CCCCCCC3)c[nH]n2c1=O`: the activation is 1.02% (inactive). `CCNc1nc(NC(C)C)nc(OCCOC(C)=O)n1`: the activation is 5.11% (active).

As for `Cc1nc(NC(=O)C23CCC(C)(C(=O)O2)C3(C)C)sc1C` (stereo not drawn), the activation is -1.28% (inactive). On to `COCC(=O)NC(C)c1nnc(SCc2ccccc2C)n1C` (stereo not drawn), for which the activation is -0.733% (inactive). The value for `CCCCSc1nc2sc3c(c2c(=O)n1-c1ccc(OC)cc1)CCCC3` was 0.438% (inactive); that for `CCCN1C(=O)C(NS(=O)(=O)c2ccc(N)cc2)(C(F)(F)F)C(C(=O)OC)=C1C` (stereo not drawn) was 6.6% (active). With `O=C(Cc1ccc(Cl)cc1)NCc1nnnn1C1CCCCC1` the figure was -1.64% (inactive). Consider `Cc1nc2cc(C(=O)NCc3ccc4c(c3)OCO4)ccc2n1-c1ccc(OCc2ccccc2)cc1`, for which the activation is 9.26% (active). The value for `O=C(NC1CCCCCC1)c1ccc(NS(=O)(=O)c2cccs2)cc1` was 2.64% (inactive); that for `Cc1ccc(CNC(=O)CCC2CCCN(C(=O)c3cccc(-c4ccco4)c3)C2)o1` (stereo not drawn) was -0.6% (inactive). The value for `COCCNC(=O)c1cccc(-n2c(=S)[nH]c3cc(Cl)ccc3c2=O)c1` was 1.05% (inactive). The value for `O=C(c1ccc(Cl)cc1)N1N=C(c2ccccc2)CC1c1ccc(Cl)cc1` (stereo not drawn) was 0.747% (inactive). Consider `COc1ccc2c(=O)c(C(=O)O)c[nH]c2c1`, for which the activation is -1.56% (inactive). The value for `CCCOc1ccc([N+](=O)[O-])cc1C1NC(=S)NC(C)=C1C(=O)OC` (stereo not drawn) was -1.65% (inactive); that for `O=C(Cc1cccc2ccccc12)Nc1ncn[nH]1` was 0.255% (inactive). With `COc1cccc(-c2nnc(N)s2)c1` the figure was -0.725% (inactive).

For the molecule `O=C(c1ccc(Cl)cc1)N1CCCC1`, the activation is -0.435% (inactive). The value for `Cc1nn(-c2ccccc2)c2c1C(c1ccc(-c3ccccc3)cc1)C(C#N)=C(N)O2` (stereo not drawn) was -3.52% (inactive); that for `C[C@H]1Cc2c(COc3ccccc3)nc3c(c2CO1)CN(C(=O)NCc1ccco1)CC3` was 8.56% (active). For the molecule `COc1cccc(C(=O)NC(=S)Nc2ccccc2OC)c1`, the activation was -0.111% (inactive).

Take `CCc1ccc(CN2CCCC(CO)(Cc3cccc(OC)c3)C2)o1` (stereo not drawn): the activation is 0.911% (inactive). Turning to `O=C1OC(/C=C/c2cccc(Cl)c2Cl)=NC/1=C\c1cccc([N+](=O)[O-])c1`, the activation was 0.433% (inactive). Take `CCN1/C(=C/c2ccc3cc(C)ccc3[n+]2CC)Sc2ccc(-c3ccccc3)cc21`: the activation was 18.5% (active). With `COc1ccc(NS(=O)(=O)c2ccc(Cl)cc2)cc1` the figure was 2.48% (inactive); with `CCCC1=C(C(=O)OCC)C(c2cccc(F)c2)C(C#N)=C(N)O1` (stereo not drawn), 0.841% (inactive); with `Cc1cc2c(cc1S(=O)(=O)CCC(=O)Nc1ccccc1Cl)OCC(=O)N2`, 12% (active). With `O=C(N/N=C/c1ccc([N+](=O)[O-])cc1)c1cccc(I)c1` the figure was -0.236% (inactive); with `CC(C)(C)S(=O)(=O)Nc1nccnc1-c1ccc2c(c1)OCO2`, -0.466% (inactive); with `CCCCOc1ccc(S(=O)(=O)NC2CCCCC2)cc1`, -1.26% (inactive). As for `CC1(C(=O)Nc2cccc(C(F)(F)F)c2)CC2c3ccccc3C1c1ccccc12` (stereo not drawn), the activation was 6.33% (active).

In the case of `O=C(N/N=C/c1cccc(Cl)c1Cl)c1ccc(O)cc1`, the activation is 0.598% (inactive).

In the case of `CC(C)Nc1cc(N2CCC3(CC2)OCCO3)c2noc3c2c1C(=O)c1ccccc1-3`, the activation was 3.8% (inactive). With `Cc1ccc(C2=NC(c3cc(Br)ccc3F)NC(c3cc(Cl)ccc3O)C2)cc1` (stereo not drawn) the figure was 10.7% (active); with `CCn1c(SCC(=O)Nc2ccccc2Cl)nnc1-c1ccccc1N`, 0.603% (inactive). The value for `Cc1ccc(NC(=O)Cn2c(C)c(C=O)c3ccccc32)cc1C` was 1.3% (inactive). On to `Cc1ccc(N2C(=O)CC(NCCN3CCOCC3)C2=O)cc1` (stereo not drawn), for which the activation is 14% (active). With `Nc1c([N+](=O)[O-])cc(Br)c2nsnc12` the figure was 0.283% (inactive); with `FC(F)(F)c1cccc(CNc2nc(Nc3ccc(N4CCOCC4)cc3)nc3c2ncn3-c2ccsc2)c1`, 0.773% (inactive); with `CCCOC(=O)C1=C(C)NC(=O)NC1c1ccccc1` (stereo not drawn), -1.76% (inactive). With `Cc1ccc(-c2nc3ccc(C(=O)NCCC4=CCCCC4)cc3nc2-c2ccc(C)cc2)cc1` the figure was 4.13% (inactive); with `Cc1cc2nc(C3CCCCN3C(=O)c3cscn3)[nH]c2cc1C` (stereo not drawn), -0.0121% (inactive). With `Fc1cccc(C2=NC3(CCCC3)NC2=S)c1` the figure was 1.94% (inactive); with `COc1ccc(Nc2nc(-c3ccc(F)cc3)cs2)c(OC)c1`, 13.1% (active); with `CC/C(Cc1ccccc1)=N\NC(=O)c1ccccc1`, -1.22% (inactive). Turning to `O=C(CN1C(=O)CCC1=O)NC(c1ccccc1)c1ccccc1`, the activation was -0.973% (inactive). On to `Cc1cccnc1CN1CCN(C(=O)Cn2nnnc2CN(C)C(C)C)CC1`, for which the activation is -1.06% (inactive). The value for `NC(=O)c1c(NC(=S)NC(=O)c2ccccc2)sc2c1CCCCCC2` was -0.485% (inactive); that for `Cc1nn(C)c(C)c1-c1nc(Nc2ccc(Oc3ccccc3)cc2)c2ncn(-c3ccsc3)c2n1` was 0.158% (inactive); that for `OCC1(Cc2ccccc2C(F)(F)F)CCN(Cc2ccncc2)CC1` was -0.707% (inactive).

`O=C(COc1ccc(CO)cc1)Nc1ccc(Cl)c(Cl)c1`: the activation is 8.11% (active). As to `CCN(CC)C(=O)C1CCCN(c2cc(N)nc(N)n2)C1` (stereo not drawn), the activation is 6.79% (active).

Regarding `CCOC(=O)c1c(NC(=O)Cc2ccc([N+](=O)[O-])cc2)sc(C)c1C`, the activation is -0.865% (inactive). The value for `O=C1c2cccc([N+](=O)[O-])c2C(=O)N1c1ccc2ccccc2c1` was 0.404% (inactive); that for `Cc1cccc(C(=O)Nc2ccc(C(=O)Nc3ccc(C(=O)Nc4ccccc4C)cc3)cc2)c1` was 2.61% (inactive). The value for `c1ccc(-c2ccccc2OCCCCNCCN2CCOCC2)cc1` was 0.194% (inactive); that for `CC(Nc1ccc(-c2cccc(C=O)c2)cn1)c1ccc(F)cc1` (stereo not drawn) was 3.31% (inactive). The value for `Cc1ccc(C(C)C)c(OCCCn2ccnc2)c1` was 4.92% (active).

On to `COc1ccc(-c2noc(N3CCCC(C(=O)NCCCN4CCC(C)CC4)C3)n2)cc1` (stereo not drawn), for which the activation is -1.28% (inactive). On to `CN(C)CCNC(=O)C(=O)NCC1OCCCN1S(=O)(=O)c1ccc(F)cc1` (stereo not drawn), for which the activation was -0.149% (inactive). On to `O=C(O)c1ccc(-c2nc(-c3cccs3)c(-c3cccs3)[nH]2)cc1`, for which the activation was 1.43% (inactive). The value for `O=C(NCc1ccsc1)c1ccc(-n2cccc2)cc1` was 6.14% (active); that for `COCCNC(=O)c1cnn2c(C)c(Cc3ccc(Cl)cc3)c(C)nc12` was 0.41% (inactive). With `O=C(c1cc(=O)oc2cc(OCc3ccccc3)ccc12)N1CCN(c2ccccn2)CC1` the figure was -0.0035% (inactive); with `CC(C)C[C@H]1NC(=O)[C@@H]2C[C@H](NCc3ccccc3)CN2C1=O`, 2.09% (inactive); with `Cc1ccc(N(CC(=O)N/N=C/c2ccc(C)c(C)c2C)S(C)(=O)=O)cc1`, 0.882% (inactive).

On to `CC(C)(C)C(=O)/C=C/c1ccccc1O`, for which the activation was 0.824% (inactive).

`O=C1c2cccnc2C(=O)N1Cc1ccc(S(=O)(=O)NCc2ccccc2Cl)cc1`: the activation is -0.655% (inactive). As to `Fc1ccc(Nc2nc3ccccc3n3cnnc23)cc1`, the activation was -0.0284% (inactive). Take `CCCCc1ccc(-c2nc(C=Nc3ccc(C(C)=O)cc3)c(O)o2)cc1`: the activation was -0.204% (inactive).

`COC(=O)C1(C)NC(c2ccc(C)cc2)C2C(=O)N(c3ccc(C)cc3)C(=O)C21` (stereo not drawn): the activation was -0.33% (inactive).
